Measurements from PubChem BioAssay (Tox21).
Results filed as inconclusive are left out. Active and inactive are the calls of the source. Unless noted, calls follow the shape of the dose curve; as a rule, active = well fitted curve in the direction sought with a large enough effect in the repeat runs; inconclusive = weak or mixed curves; inactive = no such curve, though single readings can be large; an effect the other way counts as inactive or inconclusive.

Key:
[1] = qHTS assay to identify small molecule antagonists of the peroxisome proliferator-activated receptor delta (PPARd) signaling pathway - cell viability counter screen (AID 743213); also: nearly all actives have a fitted effect of over 50% in size
How it was run: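 PPARd-bla HEK293H cells (3000/well) got compound plus 300 nM L165041 agonist for 17 h at 37 C. Viability in the same wells came from CellTiter-Glo luminescence after 30 min at room temperature.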

[2] = molecular target: Peroxisome proliferator-activated receptor delta (Homo sapiens) (UniProt Q03181); test: qHTS assay to identify small molecule antagonists of the peroxisome proliferator-activated receptor delta (PPARd) signaling pathway (AID 743215; active = well fitted inhibition curve with a large enough effect in the signal ratio in the repeat runs, not every such curve was filed as active; the % refers to the signal ratio;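 also: cells stimulated with agonist L165041 at 300 nM final during compound exposure; series mostly up to about 62 µM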)
Peroxisome proliferator-activated receptor delta (Homo sapiens), sequence (Q03181 whole entry, looked up): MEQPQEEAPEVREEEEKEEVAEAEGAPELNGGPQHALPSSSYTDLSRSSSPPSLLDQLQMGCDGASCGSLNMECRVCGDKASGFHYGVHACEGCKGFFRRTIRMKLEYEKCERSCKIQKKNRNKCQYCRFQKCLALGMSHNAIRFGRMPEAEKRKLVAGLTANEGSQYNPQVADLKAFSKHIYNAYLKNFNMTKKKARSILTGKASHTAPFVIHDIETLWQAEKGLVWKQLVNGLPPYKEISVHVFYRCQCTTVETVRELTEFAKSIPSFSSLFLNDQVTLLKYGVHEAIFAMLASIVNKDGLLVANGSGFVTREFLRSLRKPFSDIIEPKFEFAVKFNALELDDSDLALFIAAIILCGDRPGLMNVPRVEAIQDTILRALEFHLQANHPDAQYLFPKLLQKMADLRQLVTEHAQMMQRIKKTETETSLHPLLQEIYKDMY
How it was run: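 Agonist L165041 (300 nM final) added with compound to PPARd-bla HEK293H UAS-bla reporter cells; 17 h incubation at 37 C. Read-out: LiveBLAzer FRET substrate, 2 h at room temperature, fluorescence intensity.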

[3] = qHTS assay to identify small molecule agonists of the farnesoid-X-receptor (FXR) signaling pathway - cell viability counter screen (AID 743218); also: nearly all actives have a fitted effect of over 45% in size
How it was run: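 Viability counter screen in the same wells: CellTiter-Glo luminescence, 30 min room-temperature incubation, measured after the beta-lactamase read. Cells were GeneBLAzer FXR-UAS-bla HEK 293T, compound-treated 16 h at 37C.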

[4] = qHTS assay to identify small molecule antagonists of the farnesoid-X-receptor (FXR) signaling pathway - cell viability counter screen (AID 743221; active = well fitted cell-killing curve with a large enough effect in the repeat runs, not every such curve was filed as active; also: nearly all actives have a fitted effect of over 50% in size)
How it was run: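 In GeneBLAzer FXR-UAS-bla HEK 293T cells stimulated with 50 uM chenodeoxycholic acid (final), compounds acted for 16 h at 37 C. Viability was assessed afterwards by CellTiter-Glo luminescence.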

[5] = molecular target: Vitamin D3 receptor (Homo sapiens) (UniProt P11473); test: qHTS assay to identify small molecule agonists of the vitamin D receptor (VDR) signaling pathway (AID 743222; calls by dose curve)
Vitamin D3 receptor (Homo sapiens), sequence (P11473 whole entry, looked up): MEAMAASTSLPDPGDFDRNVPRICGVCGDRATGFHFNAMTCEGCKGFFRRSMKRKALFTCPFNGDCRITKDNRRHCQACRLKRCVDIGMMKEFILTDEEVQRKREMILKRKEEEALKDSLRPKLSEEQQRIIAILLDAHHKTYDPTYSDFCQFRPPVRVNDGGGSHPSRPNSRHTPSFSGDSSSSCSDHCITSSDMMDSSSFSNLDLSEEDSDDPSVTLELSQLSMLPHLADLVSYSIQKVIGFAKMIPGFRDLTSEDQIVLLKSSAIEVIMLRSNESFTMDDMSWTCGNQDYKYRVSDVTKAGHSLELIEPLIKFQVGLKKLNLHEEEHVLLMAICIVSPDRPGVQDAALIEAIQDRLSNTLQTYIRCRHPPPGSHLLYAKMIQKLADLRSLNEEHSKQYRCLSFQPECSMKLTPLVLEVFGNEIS
How it was run: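 Agonist mode, beta-lactamase reporter: fluorescence from LiveBLAzer B/G FRET substrate (2 h, room temperature) read after 16 h compound treatment at 37 C of VDR-bla cells, which were pre-incubated 4 h after seeding.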

[6] = molecular target: Vitamin D3 receptor (Homo sapiens) (UniProt P11473); test: qHTS assay to identify small molecule antagonists of the vitamin D receptor (VDR) signaling pathway (AID 743223; active = well fitted inhibition curve with a large enough effect in the signal ratio in the repeat runs, not every such curve was filed as active; the % refers to the signal ratio)
How it was run: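 Agonist 1alpha,25-dihydroxyvitamin D3 (3 nM in well) was added with each compound to VDR-bla cells preincubated 4 h. Cells stood 16 h at 37C, then FRET substrate 2 h at room temperature; fluorescence intensity recorded.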

[7] = molecular target: Peroxisome proliferator-activated receptor delta (Homo sapiens) (UniProt Q03181); test: qHTS assay to identify small molecule agonists of the peroxisome proliferator-activated receptor delta (PPARd) signaling pathway (AID 743212; calls by dose curve;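 also: HEK293H cells with PPARd UAS beta-lactamase reporter GeneBLAzer system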)
How it was run: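 Beta-lactamase reporter readout: a ratiometric FRET signal from the LiveBLAzer substrate after 2 h at room temperature. Compound exposure at 37 °C in PPARδ-bla HEK293H cells driven by an upstream activator sequence.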

[8] = molecular target: Bile acid receptor (Homo sapiens) (UniProt Q96RI1); test: qHTS assay to identify small molecule antagonists of the farnesoid-X-receptor (FXR) signaling pathway (AID 743217; active = well fitted inhibition curve with a large enough effect in the signal ratio in the repeat runs, not every such curve was filed as active; the % refers to the signal ratio)
Bile acid receptor (Homo sapiens), sequence (Q96RI1 whole entry, looked up): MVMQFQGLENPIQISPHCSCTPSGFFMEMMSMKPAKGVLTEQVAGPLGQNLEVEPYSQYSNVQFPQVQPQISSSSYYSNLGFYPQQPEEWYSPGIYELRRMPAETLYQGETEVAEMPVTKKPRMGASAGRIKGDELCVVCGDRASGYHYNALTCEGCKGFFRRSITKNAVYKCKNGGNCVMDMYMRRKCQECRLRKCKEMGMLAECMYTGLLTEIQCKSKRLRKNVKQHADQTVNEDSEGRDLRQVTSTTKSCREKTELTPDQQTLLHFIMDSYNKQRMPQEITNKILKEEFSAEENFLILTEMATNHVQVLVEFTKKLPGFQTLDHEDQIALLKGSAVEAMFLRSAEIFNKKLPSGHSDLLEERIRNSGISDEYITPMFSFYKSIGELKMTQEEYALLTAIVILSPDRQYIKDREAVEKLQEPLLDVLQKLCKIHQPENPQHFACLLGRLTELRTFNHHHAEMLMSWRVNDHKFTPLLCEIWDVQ
How it was run: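 Antagonist mode: chenodeoxycholic acid at 50 uM final stimulates a UAS-driven beta-lactamase reporter in HEK 293T FXR-bla cells during 16 h, 37C compound exposure. Read-out is FRET substrate fluorescence after 2 h at room temperature.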

[9] = molecular target: Bile acid receptor (Homo sapiens) (UniProt Q96RI1); test: qHTS assay to identify small molecule agonists of the farnesoid-X-receptor (FXR) signaling pathway (AID 743220; active = well fitted activation curve with a large enough effect in the signal ratio in the repeat runs, not every such curve was filed as active; the % refers to the signal ratio)
How it was run: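 FXR-UAS-bla HEK 293T cells carrying a UAS-driven beta-lactamase reporter were plated for 5 h at 37C/5% CO2, then exposed to DMSO-dissolved Tox21 10K compounds for 16 h at 37C. A LiveBLAzer B/G FRET substrate was loaded for 2 h at room temperature before fluorescence reading.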

Measured: Potency

CC(C)c1cccc(C(C)C)c1N
not listed: [7] | [8] | [9]
inactive: all other assays above

CCCC(C)C(=O)O (stereo not drawn)
not listed: [1] | [2] | [3]
inactive: all other assays above

CCC(=O)Nc1cccc(N)c1
not listed: [7] | [8] | [9]
inactive: all other assays above

CCO[Si](CCCN=C=O)(OCC)OCC
not listed: [3] | [8] | [9]
inactive: all other assays above

CCCCCCCCCCCCI
not listed: [2] | [7]
inactive: all other assays above

Cn1ccc2cc3c(cc21)CCN3C(=O)Nc1cccnc1
not listed: [1] | [4] | [5]
inactive: all other assays above

CCOC(=O)[C@H](CCc1ccccc1)N[C@@H](C)C(=O)N1CCC[C@H]1C(=O)O
not listed: [1] | [6] | [9]
inactive: all other assays above

OCCCCCCO
not listed: [1] | [5]
inactive: all other assays above

Nc1[nH]c(=O)ncc1F
not listed: [3] | [7]
inactive: all other assays above

NC1CCN(c2cccc(Cl)n2)CC1
not listed: [2]
inactive: all other assays above

C1CCCCCCCCCCC1
not listed: [8] | [9]
inactive: all other assays above

COC[C@H](c1ccc(C(F)(F)F)cc1)N1CCN(C2(C)CCN(C(=O)c3c(C)ncnc3C)CC2)C[C@H]1C
not listed: [6] | [8] | [9]
inactive: all other assays above

Nc1cc(C(Cl)=C(Cl)Cl)c(S(N)(=O)=O)cc1S(N)(=O)=O
inactive: [1] | [3] | [4]

Nc1nc2c(ncn2CCC(CO)CO)c(=O)[nH]1
not listed: [2] | [6]
inactive: all other assays above

CCO[Si](C)(OCC)OCC
inactive: [2] | [4] | [5] | [6]

CCN1CCN(c2cc3c(cc2F)c(=O)c(C(=O)O)cn3C2CC2)CC1
inactive: [1] | [3] | [4] | [5] | [6]

CSc1nc(NC2CC2)nc(NC(C)(C)C)n1
inactive: [1] | [2] | [3] | [4]

CC(=O)O[C@H](CC(=O)[O-])C[N+](C)(C)C
inactive: [7] | [1] | [2] | [3] | [4]

CC(C)=CCC/C(C)=C/C(=O)O
inactive: [1] | [3] | [4]

Nc1ccc2cc(S(=O)(=O)O)ccc2c1
not listed: [1]
inactive: all other assays above

COC(=O)CCCC(=O)O
inactive: [7] | [1] | [2] | [4] | [5]

NC(=O)c1ncn([C@@H]2O[C@H](CO)[C@@H](O)[C@H]2O)c1N
inactive: [1] | [4] | [5] | [6]

CCCCCCOC(=O)CC(CC(=O)OCCCCCC)(OC(=O)CCC)C(=O)OCCCCCC
inactive: [7] | [1] | [3] | [4] | [5]

C/C=C1\C(=O)C[C@H]2[C@@H]3CCC4=CC(=O)CC[C@]4(C)[C@H]3CC[C@]12C
inactive: [1] | [3] | [4] | [5]

CCCCCCCCC=O
inactive: [7] | [4]

CO[Si](CCCNCCC[Si](OC)(OC)OC)(OC)OC
not listed: [2] | [7] | [8]
inactive: all other assays above

O=S(=O)(c1cccc2cnccc12)N1CCCNCC1
inactive: [7] | [1] | [9] | [4] | [5]

Fc1ccccc1-c1ccccc1
inactive: [1] | [2] | [4] | [5] | [6]

CCCCN(CCO)CCO
inactive: [1] | [4] | [5] | [6]

CC(CCO)CCCC(C)(C)O (stereo not drawn)
not listed: [2] | [7] | [8]
inactive: all other assays above

CN(C)CCn1nnnc1SCC1=C(C(=O)O)N2C(=O)[C@@H](NC(=O)Cc3csc(N)n3)[C@H]2SC1
not listed: [1] | [7]
inactive: all other assays above

C1C2OC2C2C1C1CC2C2OC12 (stereo not drawn)
inactive: [1] | [3] | [4] | [5]

COc1nc(C)nc(N)n1
not listed: [7] | [8] | [9]
inactive: all other assays above

c1cc(CN2CCCCC2)cc(OCCCNc2nc3ccccc3s2)c1
inactive: [2] | [3] | [4] | [5]

Nc1ncnc2c1ncn2Cc1c(F)cccc1Cl
inactive: [7] | [3] | [4] | [6]
